Source: PubChem (National Center for Advancing Translational Sciences (NCATS))
D3 antag – antagonists of human D3 dopamine receptor; P35462; D3R cells, DiscoveRx beta-arrestin luminescence, antagonist mode; stronger effect = lower value; max response, negative = inhibition, %; hit rate 2.5% among 360,000; AID 652054; in the data active = max response below about -50%; inconclusive = no clear call, values can overlap the other calls; also: % is scaled to controls: 0 for no effect and ±100 for the full control effect
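Cells expressing the human receptor were seeded at 1500 cells/well, incubated overnight at 37 degrees C in 5% CO2, then exposed to library compounds with dopamine controls for 90 minutes at 37 degrees C before luminescent detection.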
DRD3 agonist – agonists of human D3 dopamine receptor; AID 652048; P35462; max activation, %; D3R DiscoveRx beta-arrestin cells, luminescence, 90 min; hit rate 0.58% among 410,000; in the data active = max activation above about 30%; also: 0% is about no effect
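Agonist-mode cell screen: cells plated at 1500/well and incubated overnight at 37 °C, then exposed to library compounds for 90 min at 37 °C. Detection reagent was added for 30–60 min at room temperature, and luminescence was read.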
D1 agonist – human D1 receptor agonism; P21728; HEK293 T-REx D1 cells, calcium flux, agonist mode; activation, % at 2 µM; hit rate 1% among 360,000; AID 504660; in the data active = activation above about 30%; also: 0% is about no effect
Target sequence (P21728 whole entry, looked up): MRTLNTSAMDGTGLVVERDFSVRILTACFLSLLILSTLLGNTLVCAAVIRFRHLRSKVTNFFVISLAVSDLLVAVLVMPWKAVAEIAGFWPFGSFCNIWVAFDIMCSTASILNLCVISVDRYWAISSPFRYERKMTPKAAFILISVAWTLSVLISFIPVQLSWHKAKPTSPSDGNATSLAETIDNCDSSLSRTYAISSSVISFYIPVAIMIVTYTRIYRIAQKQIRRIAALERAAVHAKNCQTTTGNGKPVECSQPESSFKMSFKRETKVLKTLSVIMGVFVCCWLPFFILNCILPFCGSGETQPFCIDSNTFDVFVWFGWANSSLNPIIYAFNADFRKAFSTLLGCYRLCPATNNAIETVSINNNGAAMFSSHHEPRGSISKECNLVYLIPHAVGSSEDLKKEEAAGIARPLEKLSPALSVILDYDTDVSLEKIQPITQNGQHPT
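Inducible HEK293 T-REx D1 cells, force-coupled to calcium signalling, were plated at 4000 cells/well with tetracycline and held overnight at 30 C. After no-wash calcium dye loading, compound-evoked calcium rise over 180 s flagged agonists.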
D1 antagonist – antagonists of human D1 dopamine receptor; hit rate 3.2% among 360,000; HEK293 TREx D1 cells, calcium flux, dopamine EC80; stronger effect = lower value; activity change, negative = inhibition, % at 10 µM; P21728; AID 504652; in the data active = activity change below about -30%; also: % is scaled to controls: 0 for no effect and ±100 for the full control effect
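Compound effects on dopamine-evoked calcium signalling were measured in tetracycline-induced HEK293 Trex D1 cells. Dopamine at EC80 followed a 180 s compound pre-read, and fluorescence was tracked kinetically for 180 s more.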
D1 potentiator – potentiators of human D1 dopamine receptor; P21728; HEK293 TREx D1 cells, calcium flux, dopamine EC20 potentiation; potentiation, % at 10 µM; hit rate 0.036% among 360,000; AID 504651; in the data active = potentiation above about 30%; also: 0% is about no effect
* marks the source's active call; other numbers are inactive results; ? = inconclusive; · = not tested or not shown; ! = a repeat was not active. This is a sample that favours compounds with a hit; in the whole collection about 6.1% have one here.

SMILES	D3 antag	DRD3 agonist	D1 agonist	D1 antagonist	D1 potentiator
c1ccc(N2CCN(c3nc4ccccc4n4cnnc34)CC2)cc1	31	0	4	-12	·
Cc1cccc(NC(=S)NC2CC3CCC(C2)N3Cc2ccco2)c1 (stereo unspecified)	?	-29	17	-67*	-20
Cc1ccc(CN2CCN(c3ccccc3)CC2)o1	?	-5	0	11	-3
CCN(CC)CCn1c(NC(=O)c2ccc(C)cc2)nc2ccccc21	-50*	-27	0	9	-14
CC1CN(CCCCOc2ccc(C(C)C)cc2)CC(C)O1 (stereo unspecified)	-63*	-8	0	3	0
O=C(Cc1cccs1)Nc1c(C(=O)Nc2ccc(F)cc2)oc2ccccc12	·	-3	26	-17	-3
Cn1nnc(NC(=S)NC(=O)c2cc3ccccc3o2)n1	-2	-17	1	1	-5
CCOC(=O)CCC(NC(=O)CCCCC(=O)NC(CCC(=O)OCC)C(=O)OCC)C(=O)OCC (stereo unspecified)	1	1	4	11	-5
Cc1ccsc1CCN1C(=O)N(c2ccccc2)C(=O)C1CC(=O)Nc1ccc(F)cc1 (stereo unspecified)	·	-5	19	0	-4
COC(=O)c1cccc(-n2c(C)cc(C=O)c2C)c1	1	0	3	-30*	-4
COC(=O)/C(=C\c1c(OC)cc(OC)cc1OC)C(=O)c1ccc2c(c1)OCO2	-93*	13	·	·	·
COc1cccc(C(=O)NCCN2CCC(n3c(=O)[nH]c4ccccc43)CC2)c1	-78*	-15	·	·	·
CCCCNCCCCOc1ccccc1	?	-23	-1	-4	-3
COc1ccc(-n2nc3ccc(NC(=O)c4ccc(C#N)cc4F)cc3n2)cc1Cl	·	7	0	-13	-4
CCN(CC)CCOC(=O)c1cccnc1	·	-5	·	·	·
O=C(Nc1ccccc1)c1ccc2c(c1)CCN2S(=O)(=O)c1ccccc1	2	-4	10	-32*	-2
Cc1ccc(NC(=O)C2CCCN(C(=O)c3cnn(-c4ccccc4)c3-n3cccc3)C2)cc1 (stereo unspecified)	·	8	-2	12	-1
COc1ccc(NC(=O)CCn2cnnn2)cc1	·	11	3	6	0
CC(CN1CCCCC1)NC(=O)c1scnc1-c1ccccc1 (stereo unspecified)	-84*	-21	·	·	·
O=C(Nc1cccc(S(=O)(=O)NC2=NCCC2)c1)c1cc(-c2ccccn2)nc2ccccc12	-19	-9	2	-6	0
CCCCNc1nc(-c2ccccc2)nc(-n2ccnc2)n1	4	4	1	-38*	-7
Cc1ccc(-c2nnn(CC(=O)N(c3ccccc3F)C(C(=O)NC3CCCC3)c3ccncc3)n2)o1 (stereo unspecified)	?	-13	0	6	-5
Cc1ccc(N2CCN(C(=O)NCc3noc4ccccc34)CC2C)cc1 (stereo unspecified)	·	1	3	3	-7
CCCCCCCCC[n+]1cccc2c3ccccc3ccc21	-27	-9	0	-16	-4
O=C(Nc1ccccc1)N1CCN(c2cccc(C(F)(F)F)c2)CC1	16	-19	27	-34*	-8
SMILES	D3 antag	DRD3 agonist	D1 agonist	D1 antagonist	D1 potentiator
Cc1cccc(-c2nn3c(=O)cc(CN4CCN(C(=O)/C=C/c5ccccc5)CC4)nc3s2)c1	·	2	1	-9	-3
O=C(C1=C(O)C(=O)N(CCN2CCOCC2)C1c1ccccc1)c1cccs1 (stereo unspecified)	-52*	-1	·	·	·
Cc1cc(Nc2cccc(Cl)c2)nc2ccc(NC(=O)COc3ccc(Cl)cc3)cc12	·	-4	3	5	0
CC(C)(C)N(Cc1ccccc1)C(=O)COC(=O)c1ccccc1SCC(=O)N1CCCC1	32	5	0	-38*	-6
COc1ccc(CN2CCc3ccc(NC(=O)CCc4ccccc4OC)cc3C2)c(O)c1	-15	-15	2	-83*	-20
CCOc1ccccc1CNC(=O)c1cccc(NC(=O)c2nsc3ccccc23)c1	·	5	2	-14	-1
COCCn1nc2cc(C(=O)NCC34CC5CC(CC(C5)C3)C4)ccc2c1OC	5	1	0	-32*	6
CC(OCC(O)CN(C)CCOc1ccccc1)c1ccc(Cl)cc1 (stereo unspecified)	-69*	-5	5	1	-3
CCOCC(O)COc1ccc(NC(=O)CC[S+](C)C)cc1 (stereo unspecified)	·	-15	·	·	·
COc1ccc(C(=O)CSc2nnc(Cn3cnc4ccccc43)o2)cc1	22	2	22	-34*	-11
CC(CCCN(C)C)C(Cc1ccccc1)c1ccccc1 (stereo unspecified)	-69*	-9	·	·	·
COCCOC(=O)c1c(C)nc(SCC(=O)Nc2cccc3ccccc23)c(C#N)c1-c1ccco1	-65*	-2	1	·	-1
O=S(=O)(/C(=C\c1ccc(C(F)(F)F)cc1)c1nc2ccccc2[nH]1)c1ccccc1	-93*	-12	·	·	·
Cc1ccc(CN2CCC(c3nc4ccc(Cl)cc4[nH]3)CC2)cc1	-93*	-37	19	-31*	-6
CN(C(=O)CSc1ncccn1)C1CCS(=O)(=O)C1 (stereo unspecified)	2	2	·	·	·
O=c1c2ccccc2nc(-c2ccco2)n1CCc1ccc(O)cc1	56	11	3	-41*	-7
CCOc1ccccc1CNS(=O)(=O)c1ccc(-c2coc(C)n2)cc1	·	3	10	-4	-5
CCOc1ccc(C(=O)N(Cc2nc(-c3cccc(C)c3)no2)C(C)C)cc1	·	-7	47*	-17	1
COc1ccc(NC(=O)C2CCC(CNS(=O)(=O)c3ccc4c(c3)C(C)(C)C(=O)N4C)CC2)cc1 (stereo unspecified)	·	0	0	-11	0
COc1cc(OC)c(NC(=O)C(C)n2c(=O)cc(-c3ccccc3)c3c(C)nn(C)c32)cc1Cl (stereo unspecified)	·	7	4	23	-4
CCOC(=O)c1cnn(CCOC(=O)C(C)(C)C)c1NC(=O)C(C)(C)C	23	12	2	9	-4
Cn1nnnc1SCCCNCc1ccccc1OCc1ccc(Cl)cc1	·	-22	75*	-39*	0
O=C(OC1CCOC1=O)c1ccccc1C(=O)c1ccc(Cl)c([N+](=O)[O-])c1 (stereo unspecified)	?	-11	1	3	-3
